# Gal4-VP16 FLuc: inhibits Gal4-VP16 luciferase reporter, ROR gamma counter-screen | Drosophila S2 Gal4-VP16 UAS-luciferase, luminescence, 20 h | Potency, µM (series often up to 53.6 µM), inactives show top-dose activity, negative = inhibition, hits mostly inhibitors | actives 3.5% (n = 310,000) | AID 2546;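 further: Gal4-VP16 expression switched on by copper sulfate through the metallothionein promoter; potency means the concentration at half of the fitted maximal effect; on the % scale 0 is the no-effect control and ±100 the full control effect; nearly all actives have a fitted effect of over 50% in size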
# CBFb-RUNX1 inh: inhibitors of human CBF-beta and RUNX1 interaction; Q01196+Q13951; AlphaScreen CBFb-His/RUNX1-biotin binding, biochemical; Potency, µM (titrated, usually from 59.8 µM), for the others: top-dose activity, negative = inhibition, usual class: inhibitors; 230,000 tested, under 10 active; AID 1477; further: % of control where 0% means no effect
# Target sequence (Q01196 whole entry, looked up): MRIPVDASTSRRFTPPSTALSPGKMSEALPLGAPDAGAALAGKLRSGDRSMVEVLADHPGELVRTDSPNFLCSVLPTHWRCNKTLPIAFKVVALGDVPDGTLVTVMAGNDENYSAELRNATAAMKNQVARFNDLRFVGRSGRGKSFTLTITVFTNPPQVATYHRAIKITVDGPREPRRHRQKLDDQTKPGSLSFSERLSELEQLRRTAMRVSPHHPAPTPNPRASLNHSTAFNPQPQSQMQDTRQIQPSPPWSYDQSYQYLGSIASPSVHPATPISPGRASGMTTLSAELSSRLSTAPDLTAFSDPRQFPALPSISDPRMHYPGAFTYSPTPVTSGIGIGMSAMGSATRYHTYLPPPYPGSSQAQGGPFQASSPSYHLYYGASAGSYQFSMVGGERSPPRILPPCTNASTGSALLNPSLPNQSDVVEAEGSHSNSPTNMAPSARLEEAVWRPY
# Target sequence (Q13951 whole entry, looked up): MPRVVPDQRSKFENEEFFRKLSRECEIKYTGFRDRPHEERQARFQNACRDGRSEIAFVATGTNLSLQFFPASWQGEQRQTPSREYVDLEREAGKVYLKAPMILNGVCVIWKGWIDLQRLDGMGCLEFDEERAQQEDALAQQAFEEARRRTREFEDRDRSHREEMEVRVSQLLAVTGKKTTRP
#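 AlphaScreen binding: CBFb-His and RUNX1-biotin (30 nM each) preincubated 20 min, compound added for 15 min, then nickel and streptavidin beads for 90 min, all at room temperature. Disruption of the interaction by any mechanism counts as activity.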
# RORgamma inh: ROR gamma (mouse) transcription inhibition; P51450; Potency, µM (series often up to 53.6 µM), without a hit: at the highest dose activity change, negative = inhibition, usual class: inhibitors; actives 5.4% (n = 310,000); Drosophila S2 Gal4-RORgamma UAS-luciferase reporter, 20 h; further: potency means the concentration at half of the fitted maximal effect; on the % scale 0 is the no-effect control and ±100 the full control effect; nearly all actives have a fitted effect of over 60% in size
#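 Using a luciferase readout, inhibitors were identified by reduced reporter activity in Drosophila cells coexpressing a copper-inducible Gal4–ROR gamma fusion and UAS-driven Photinus luciferase, incubated 20 hr after 700 uM copper sulfate.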
# Six1-Eya2 inh: Six1/Eya2 interaction inhibition | actives 0.56% (n = 360,000) | AlphaScreen GST-Six1/His-Eya2 binding, biochemical; stronger effect = lower value | AID 651725 | Q15475+O00167 | activity change, % (no concentration beside the values); in the data active means activity change below about -65%; inconclusive means mostly about -30% to -63%; further: on the % scale 0 is the no-effect control and ±100 the full control effect
#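 Compounds are tested against tagged Six1 and Eya2 proteins bridged by glutathione donor and nickel acceptor beads; after a one-hour incubation at 37 °C without light, AlphaScreen emission is recorded.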
# MBNL1-CUG inh: blocks human MBNL1 binding to CUG repeat RNA | Q9NR56 | TR-FRET MBNL1-His/biotin-(CUG)12 binding, 665/545 ratio | Potency, µM (titrated, usually from 57.5 µM), for inactives: top-dose activity change, negative = inhibition, hits mostly inhibitors | actives 0.036% (n = 280,000) | AID 2675; active means well fitted inhibition curve with a large enough effect in the signal ratio, with a control signal flat, not every such curve was filed as active; inconclusive means small, poorly fitted or top-dose-only effect, or effect the other way, or a change in a side signal; inactive means no such curve, though single readings can be large or run the other way; the % refers to the signal ratio; further: potency means the concentration at half of the fitted maximal effect; on the % scale 0 is the no-effect control and ±100 the full control effect
#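 Compound titration spanned 92 nM–58 uM against the MBNL1-His/biotin-(CUG)12 complex. After 60 min at room temperature with 5 nM streptavidin-XL665 and 0.055 ng/ul terbium anti-His, ratiometric 665/545 nm emission (Ex 340 nm) normalized to controls.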
# CtBP-E1A inh: CtBP/E1A binding inhibition; AlphaScreen GST-E1A/His-CtBP binding, 1536-well; stronger effect = lower value; activity change, % (test concentration not listed); actives 0.49% (n = 340,000); AID 651724; in the data active means activity change below about -65%; inconclusive means mostly about -30% to -63%; further: on the % scale 0 is the no-effect control and ±100 the full control effect
#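 Steps: dispense buffer (Tris pH 8.0, NaCl 300 mM, TCEP 1 mM, BSA, Tween 20); add 5X protein mix (GST-E1A, His-CtBP, 125 nM each); pin 23 nL compound; 2 h at 37 °C, dark; add 5X beads (50 ug/mL); 1 h; read.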
# Starred values were filed as active, the others as inactive; ? = inconclusive; · = not tested or not shown; [ ] = remark or other dose. The list is not random: actives were taken first. Their share in the collection is about 5.5%. Unless noted, the call rests on the fitted dose curve; in most records, active means well fitted curve in the direction sought with a large enough effect; inconclusive means small, poorly fitted or top-dose-only effect, or another doubt; inactive means no such curve, though single readings can be large; an effect the other way counts as inactive or inconclusive.
SMILES,Gal4-VP16 FLuc,CBFb-RUNX1 inh,RORgamma inh,Six1-Eya2 inh,MBNL1-CUG inh,CtBP-E1A inh
O=c1nccc(N/N=C/c2ccccc2O)[nH]1,7.1µM*,·,3.5µM*,-75*,?,-92*
O=[N+]([O-])c1ccc2c(c1)S(=O)(=O)C=C2,?,10%,0.63µM*,·,·,·
O=C(CN1C(=O)CCSc2ccccc21)NC1CCCCC1,-4%,·,-4%,9,0%,·
Cc1ccc2c(c1[N+](=O)[O-])C(=O)c1ccccc1C2=O,?,1%[21.7 µM],0%,·,·,·
Cc1ccc(-c2nc(-c3ccncc3)no2)cc1C,?,·,8.9µM*,5,-4%,0
CN(CC1CCCO1)S(=O)(=O)c1ccc(C(=O)Nc2nnc(-c3ccccc3)o2)cc1 (stereo unspecified),0.56µM*,·,0.63µM*,-11,4%,-18
CCOC(=O)C1=C(Cc2ccc(Cl)cc2)C(=O)c2ccccc2C1=O,?,-9%,8.9µM*,-15,26%,-9
FC(F)(F)c1cccc(CNC(=S)Nc2ccccc2)c1,-18%[10 µM],4%,5.6µM*,9,?,-19
CCn1c(=O)c(C(=O)NCc2ccc(F)cc2)c(O)c2ccccc21,?,·,13µM*,21,2%,37
CN1C(=O)c2ccc(NC(=O)c3c(C(=O)O)cccc3[N+](=O)[O-])cc2C1=O,-6%,·,-3%,-14,?,-1
CCN1C(=O)C2(C(C(=O)c3cc4ccccc4o3)=C(O)C(=O)N2CCCN(C)C)c2ccccc21 (stereo unspecified),-3%,3%,-10%,11,103%,7
COc1ccc2c(c1)O[C@H](c1ccc3c(c1)OCO3)[C@@H](OC(=O)NS(=O)(=O)c1ccc(C)cc1)C2=O,2%,3%,4%,·,·,·
O=C(CN1C(=O)/C(=C/c2ccccc2Cl)SC1=S)NC1CCS(=O)(=O)C1 (stereo unspecified),9%,·,-29%,-13,?,·
CCN(CC(=O)Nc1c(F)cccc1F)C(=O)c1cc(S(=O)(=O)NCc2ccccc2)ccc1C,·,·,·,2,·,-17
COc1ccc(CNC(=O)CC[C@H]2O[C@@H](n3cc(C)c(=O)[nH]c3=O)C[C@@H]2O)cc1,·,·,·,6,·,2
COc1ccc(NC(=O)C(=O)N2N=C(C(C)C)CC2(O)C(F)(F)F)cc1 (stereo unspecified),?,-1%,7.9µM*,2,2%,12
Cc1cccc2sc(=S)[nH]c12,·,·,·,3,·,6
CC(=O)Nc1sc(N)nc1-c1ccccc1,-3%,4%,12%,6,-5%,4
Cc1ccnc(N(C(=O)Nc2ccccc2)C2=NCC(C)(C)S2)c1,?,-14%,11µM*,-17,-4%,-10
Cc1cccc(-c2nnc(NC(=O)c3ccc(Cl)cc3)o2)c1,1.4µM*,0%,1.4µM*,-5,5%,-8
CCOc1ccc(-c2nc(C)c(C(C)=O)n2O)cc1,25µM*,-2%,18%,0,0%,-1
O=C(/C(=C(\O)c1ccccc1)c1nc2ccccc2[nH]1)c1ccccc1,?,0%,7.9µM*,-6,5%,-20
CCN(Cc1ccccc1)C(=O)c1[nH]c2ccc(OC)cc2c1C,-8%,·,-16%,-4,-2%,-8
Cc1cccc(CSc2nn3c(=O)c(C)nnc3s2)c1,-6%,-3%,0%,0,7%,-1
O=C(CCNS(=O)(=O)c1ccccc1)OCC(=O)c1ccc(Cl)cc1,·,·,·,7,·,4
SMILES,Gal4-VP16 FLuc,CBFb-RUNX1 inh,RORgamma inh,Six1-Eya2 inh,MBNL1-CUG inh,CtBP-E1A inh
Cc1ccc(OCC(=O)OCC(=O)c2ccccc2)cc1C,-14%,·,-12%,15,-1%,1
COc1cc(Nc2nc3ccccc3nc2NS(=O)(=O)c2ccc([N+](=O)[O-])cc2)cc(OC)c1OC,5µM*,·,4.5µM*,?,5%,?
Cc1cccc(/N=C/c2c(O)n(Cc3ccc4c(c3)OCO4)c(=O)c3ccccc23)n1,-10%,13%,3%,2,-2%,4
CCNC(=S)N/N=C/c1c(C)nn(-c2cccc(Cl)c2)c1Cl,3.5µM*,6%,1.4µM*,9,-6%,-9
CCn1c(C)nnc1SCC(=O)Nc1ccc(Cl)cc1,5%,·,41%,8,-4%,·
Cc1cccc(C)c1NC(=O)C(c1ccncc1)n1c(=O)c(-c2cc3ccccc3[nH]2)nc2ccccc21 (stereo unspecified),·,·,·,13,·,12
C/C(=N\NC(=O)c1cc(C2CC2)nc2ccccc12)c1ccc(C)s1,-3%,3%,-30%,1,9%,-8
Cc1nc(C(=O)NNC(=O)c2ccc(C(F)(F)F)cc2)cs1,?,2%,5µM*,-8,-13%,-2
Cc1ccc(NS(=O)(=O)N2CCOCC2)cc1,8%,·,-10%,0,-4%,6
CN(c1ccc(C(=O)N/N=C/c2cccc([N+](=O)[O-])c2)cc1)S(=O)(=O)c1ccccc1,-13%,·,?,2,3%,14
CCCCCNC(=O)C(c1cc2ccccc2o1)n1c(=O)c(-c2ccccc2)nc2ccccc21 (stereo unspecified),·,·,·,0,·,-10
CC(C)Cn1c(N)c(C(=O)CSc2ccc3c(c2)OCCO3)c(=O)n(C)c1=O,11µM*,0%,?,7,-1%,2
CCCc1nc2ccccc2c(=O)n1/N=C/c1ccc(O)cc1O,20µM*,-15%,?,-20,6%,?
Cc1cccc(C(=O)NC(=S)NCc2cccnc2)c1,?,-9%,16µM*,2,·,8
CC1(C)Cc2ccccc2C(NNC(=O)c2ccccn2)=N1,0.1µM*,?,0.05µM*,?,5%,?
Cc1nc(C)c(C(=O)Nc2ncc([N+](=O)[O-])s2)o1,?,-29%,7.9µM*,-7,?,-1
COc1cc2[nH]c(=S)nc(NCc3ccccc3)c2cc1OC,?,·,7.1µM*,-78*,?,-82*
CN(c1ccccc1)S(=O)(=O)c1ccc(NC(=S)NC(=O)C2CC2)cc1,?,9%,11µM*,-1,·,-3
CC(Sc1nnc(-c2ccco2)n1C)C(=O)Nc1nccs1 (stereo unspecified),·,·,·,-7,·,3
CCN1C(=O)/C(=C\C=C2/C=CC=CN2CC)SC1=S,?,?,8.9µM*,?,?,-2
Cc1c(Cl)cccc1NC(=S)N1CCc2ccccc2C1,?,5%,10µM*,-4,0%,-24
CC1=NN(c2ccccc2)C(=O)C1C=Nc1ccccc1O (stereo unspecified),4.5µM*,-10%,2µM*,-27,·,?
COc1ccc(C2SCCN2C(=S)Nc2ccc(Cl)cc2)cc1 (stereo unspecified),?,-19%,13µM*,12,1%,-2
